Measured values as given in PubChem BioAssay (NCI).
Several values for one entry are separate records, joined by “and”; a condition that tells them apart may be missing. Identical values can stand only once. Compounds without any hit were thinned out: in the full panel of roughly 83,000, 20% have a hit.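 Compound tested at a single concentration for 48 hours in 96-well plates; a percent growth value below 10 was scored as active.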 Activity calls are given as the source filed them.

test system: HCT-116 colon; assay: NCI-60 one-dose screen, 48 h (100 = growth as untreated, 0 = no growth, -100 = all killed); conditions: 10 µM unless noted

| Structure (SMILES) | growth |
| --- | --- |
| CC(Nc1ncnc2ccc(-c3ccc4oc(N)nc4c3)cc12)c1ccccc1 (centres undefined) | -64.7% (active) |
| CNc1nc2ccccc2n2c(-c3ccc(O)c(O)c3)cnc12 | 2.74% (active) |
| COc1cc(/C=C/C(=O)c2cnn(-c3cc(=O)[nH]c4ccc(Br)cc34)c2C)cc(OC)c1OC | -68.9% (active) |
| COc1ccc(/C=C/C(=O)c2ccc(OC)c(S(N)(=O)=O)c2)c(C(F)(F)F)c1 | -44.3% (active) |
| COc1ccc(S(=O)(=O)Nc2ccc(-c3ccc4c(c3)NC(=O)/C4=C\c3ccc[nH]3)cc2)cc1OC | 19% (inactive) |
| COC(=O)c1ccc(-c2c(-c3ccccc3)c(F)c3oc(C(=O)OC)c(N)c3c2-c2ccccc2)cc1 | 84.3% (inactive) |
| O=C(COc1ccc(/C=C2/C(=O)Nc3ccc(Cl)cc32)cc1)Nc1ccc(Br)cc1 | -64% (active) |
| O=C(CSc1nc2ccccc2c(=O)[nH]1)NNC(=O)c1ccccc1Cl | 109% (inactive) |
| COc1ccc2[nH]cc(-c3cc4nc(-c5cn(C)c6ncccc56)cc(N)n4n3)c2c1 | -81.3% (active) |
| COc1cc2cc(C(=O)N3C[C@@H](CCl)c4c3cc(OC(=O)N(CCC(=O)N3CCN(C)CC3)C3CCCCC3)c3ccccc43)[nH]c2c(OC)c1OC | -88.1% (active) |
| CC[C@]12C=CCN3CC[C@@]4(c5ccc(OC)cc5N(C)[C@H]4[C@@](O)(C(=O)OC)[C@@H]1OC(=O)CCCC[P+](c1ccc(F)cc1)(c1ccc(F)cc1)c1ccc(F)cc1)[C@@H]32 | 23.4% (inactive) |
| O=C(Nc1nc2ccc([N+](=O)[O-])cc2s1)Nc1ccccc1F | 3.1% (active) |
| O=C1C=CC(=CC=C2N(Cc3ccc4ccccc4c3)c3ccccc3N2Cc2ccc3ccccc3c2)C=C1 | 10.7% (inactive) and 14.7% (inactive) |
| O=c1[nH]c2ccccc2cc1COc1ccc(Nc2nccc(-c3ccc(Cl)cc3)n2)cc1 | 96.4% (inactive) |
| CC1=C(C(=O)Nc2ccccc2)C(c2ccc3ccccc3c2)n2c(nc3ccccc32)N1 (centres undefined) | -36.4% (active) |
| O=C1CC(c2ccc(I)cc2)OC2C=Cc3ccccc3C12 (centres undefined) | 98.9% (inactive) |
| COc1ccc(C(=O)/C=C/c2ccc3c(c2)OCCO3)cc1S(N)(=O)=O | 42.9% (inactive) |
| O=C(Cn1c(-c2ccccc2)nc2ccccc21)N=Nc1c(O)[nH]c2ccc(Br)cc12 | 1.09% (active) |
| Cn1cc(-c2cc3nc(-c4cn(C)c5ncc(Br)cc45)cc(N)n3n2)c2cc(F)ccc21 | -44.1% (active) |
| O=C1Nc2ccccc2/C1=C/C(=O)c1cc2ccccc2oc1=O | 66% (inactive) |
| CCC(=O)c1c2c(c3ccc4c5ccccc5ccc4n13)C(=O)c1ccccc1C2=O | 92.6% (inactive) |
| COc1ccc(C(=O)NNC(=O)CSc2nc3sc4c(c3c(=O)n2-c2ccc(Cl)cc2)CCCC4)cc1 | 72.7% (inactive) |
| Cc1nc2sccn2c1-c1nnc(SCC(C)C)o1 | 82.8% (inactive) |
| COc1ccc([C@H]2C(C(=O)c3ccc(Cl)cc3)C3(N[C@@H]2c2ccccc2)C(=O)Nc2ccccc23)cc1 (some centres undefined) | 26.1% (inactive) |
| CN(C)CCCNC(=S)Nc1ccc(/C=C/c2ccc(Cl)cc2)cc1 | -11.1% (active) |
| COc1ccc2[nH]c(=O)c(CSc3ccccc3Nc3nccc(-c4ccc(Cl)cc4)n3)cc2c1 | 11.9% (inactive) |
| CCN(C(=O)CN1C(=O)/C(=C/c2ccco2)SC1=S)C1CCS(=O)(=O)C1 (centres undefined) | 98.2% (inactive) |
| CC[C@@]12CC(C(=O)OC)=C3Nc4cc5c(cc4[C@@]34CCN(C[C@H]3O[C@H]31)[C@@H]24)[C@@H]1[C@H](O5)[C@@H](O)[C@@]2(CC)CC(C(=O)OC)=C3Nc4cc(O)ccc4[C@@]34CCN1[C@@H]24 | -50.4% (active) |
| CN(C)CCCc1ccc(Nc2cnn(C)c(=O)c2Cl)cc1 | 95.5% (inactive) |
